In all, about 67,000 compounds went through this assay and about 300 (0.45%) showed an effect of 50% or more. For the sample, strong results were picked, then their nearest neighbours and some compounds at random.

Polyketide synthase Pks13 (Mycobacterium tuberculosis (strain ATCC 25618 / H37Rv)), sequence (I6X8D2 whole entry): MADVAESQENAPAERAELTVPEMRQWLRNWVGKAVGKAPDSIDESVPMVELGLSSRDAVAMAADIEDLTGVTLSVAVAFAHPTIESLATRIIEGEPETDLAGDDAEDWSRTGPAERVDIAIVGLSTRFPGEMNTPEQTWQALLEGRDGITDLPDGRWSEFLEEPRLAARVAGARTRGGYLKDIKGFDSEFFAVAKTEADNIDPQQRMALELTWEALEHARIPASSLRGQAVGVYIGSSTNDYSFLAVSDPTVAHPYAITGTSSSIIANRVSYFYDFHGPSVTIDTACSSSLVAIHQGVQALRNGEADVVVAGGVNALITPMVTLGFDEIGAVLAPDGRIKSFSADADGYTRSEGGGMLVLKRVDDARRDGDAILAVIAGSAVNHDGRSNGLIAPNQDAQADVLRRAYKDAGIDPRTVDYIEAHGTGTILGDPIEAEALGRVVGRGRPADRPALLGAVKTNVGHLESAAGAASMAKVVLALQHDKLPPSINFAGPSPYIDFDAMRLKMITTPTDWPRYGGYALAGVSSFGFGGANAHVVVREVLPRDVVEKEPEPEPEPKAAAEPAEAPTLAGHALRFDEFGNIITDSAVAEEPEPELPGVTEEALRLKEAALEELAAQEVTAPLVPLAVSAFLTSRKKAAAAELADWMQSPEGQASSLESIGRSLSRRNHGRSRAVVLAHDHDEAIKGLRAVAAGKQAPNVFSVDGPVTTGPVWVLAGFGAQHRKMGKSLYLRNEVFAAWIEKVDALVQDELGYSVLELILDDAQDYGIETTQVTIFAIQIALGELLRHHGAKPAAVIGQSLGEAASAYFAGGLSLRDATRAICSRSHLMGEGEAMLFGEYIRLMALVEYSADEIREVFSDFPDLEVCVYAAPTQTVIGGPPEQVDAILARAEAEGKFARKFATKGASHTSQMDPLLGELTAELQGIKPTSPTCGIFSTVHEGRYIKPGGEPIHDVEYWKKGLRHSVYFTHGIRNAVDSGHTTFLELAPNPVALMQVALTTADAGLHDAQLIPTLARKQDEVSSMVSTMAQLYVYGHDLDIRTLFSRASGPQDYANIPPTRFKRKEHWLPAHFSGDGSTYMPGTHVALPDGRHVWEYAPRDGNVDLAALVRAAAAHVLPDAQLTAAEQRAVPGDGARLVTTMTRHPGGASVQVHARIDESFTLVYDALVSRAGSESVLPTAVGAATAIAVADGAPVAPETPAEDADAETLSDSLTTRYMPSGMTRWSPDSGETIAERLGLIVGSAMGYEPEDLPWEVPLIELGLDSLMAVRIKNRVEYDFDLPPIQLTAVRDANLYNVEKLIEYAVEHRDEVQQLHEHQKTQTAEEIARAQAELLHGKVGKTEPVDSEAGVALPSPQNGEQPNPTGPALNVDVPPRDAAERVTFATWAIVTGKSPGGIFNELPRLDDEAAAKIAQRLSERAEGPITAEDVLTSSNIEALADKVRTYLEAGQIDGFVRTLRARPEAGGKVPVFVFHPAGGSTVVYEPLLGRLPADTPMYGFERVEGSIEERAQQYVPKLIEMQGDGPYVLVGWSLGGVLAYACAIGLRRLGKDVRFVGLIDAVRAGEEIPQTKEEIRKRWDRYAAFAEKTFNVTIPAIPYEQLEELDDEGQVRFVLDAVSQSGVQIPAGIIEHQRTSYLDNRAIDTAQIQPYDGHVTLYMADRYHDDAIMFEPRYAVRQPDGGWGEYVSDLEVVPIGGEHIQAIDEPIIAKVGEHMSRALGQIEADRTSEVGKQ

The test concerns the target Polyketide synthase Pks13 (Mycobacterium tuberculosis (strain ATCC 25618 / H37Rv)) (UniProt I6X8D2). The test is described as follows: Mycobacterium tuberculosis Polyketide synthase 13 Thioesterase (PKS13). Type of test: functional. Details: scale not given: in the data most compounds retested in dose-response had high values. Particulars: 30 µM.
With `O=C1CC(c2ccc(O)cc2)c2sc(C(=O)O)c(-c3ccccc3)c2N1` (centres undefined), the Percent Effect was found to be -18.2%.

With `c1cncc(OC[C@]23COC[C@H]2CN(Cc2nccs2)C3)c1`, the Percent Effect is -6.85%.

For the molecule `Cc1cnn(CC2CN(Cc3nnc(C(C)C)o3)CCO2)c1` (centres undefined), the Percent Effect is -12.6%.

With `CNC(=O)c1cnc(/C=C/c2cc(OC)c(OC)c(OC)c2)s1`, the Percent Effect came to 17.9%.

Consider `CCS(=O)(=O)NC[C@]12COC[C@H]1CN(Cc1cccc(OC)c1)C2`, for which the Percent Effect worked out at -39.6%.

Regarding `CCC(C)Nc1ccc(-c2nc(-c3cccc(OC)c3OC)no2)cn1` (centres undefined), the Percent Effect turned out to be 69.5%.

With `CN(C)CCNC(=O)[C@H]1C[C@H]2CN(c3ncccn3)C[C@H]2N1C`, the Percent Effect is -18.5%.

Regarding `Cc1nn(C)cc1-c1ccnc(N(C)Cc2ccc(F)cc2)n1`, the Percent Effect is -13.2%.

In the case of `OCCCNc1nc(O)c2c(n1)-c1ccccc1CC21CCCCC1`, the Percent Effect is 13.8%.

For the molecule `CNc1cncc(C2CCCN2C(=O)c2ccc3oc(=O)n(C)c3c2)n1` (centres undefined), the Percent Effect stood at -18.4%.

On to `COc1ccc(OC)c(C(=O)N2C[C@H]3CC[C@@H]2CN(C)C3)c1`, for which the Percent Effect was 2.2%.

Turning to `NC(=O)CSc1nccc(-c2ccc3c(c2)OCO3)n1`, the Percent Effect came to 59.5%.

On to `O=C(O)c1cn(-c2ccccn2)c(=O)c2ccccc12`, for which the Percent Effect amounted to 57%.

`CCOc1ccc(NS(=O)(=O)c2cc(C)c(C(=O)O)s2)cc1F`: the Percent Effect was -32.1%.

Consider `CC(C)NC(=O)NC(C)c1nc(-c2ccccc2)cs1` (centres undefined), for which the Percent Effect was 0.666%.

On to `CCN1CCC(N[C@@H]2CC[C@@H]2NC(=O)Cc2csc(C)n2)CC1`, for which the Percent Effect was found to be 64.6%.

As to `Cc1cccc(CN2C[C@@H]3CN(C(=O)c4ccco4)C[C@@H]3C2=O)c1`, the Percent Effect is -32.5%.

As for `O=C(c1cccnc1)N1CCc2ncnc(N3CCOCC3)c2CC1`, the Percent Effect stood at -1.96%.

For the molecule `CC(=O)N1C[C@H]2CN(CC3CC3)C(=O)[C@H]2C1`, the Percent Effect is -18.6%.

Consider `CN1C[C@@H]2CN(C(=O)C3CC=CC3)C[C@@H]2C1=O`, for which the Percent Effect was -9.96%.

Take `Cc1ccnc(NC(=O)c2ccc(Cl)o2)c1`: the Percent Effect was -6.1%.

`Cc1cccc(CNc2cncc(-n3cccn3)n2)c1`: the Percent Effect is -60.2%.

As for `O=C1CCCC2=C1C(c1cc(Cl)ccc1F)Nc1nonc1N2` (centres undefined), the Percent Effect was -14.9%.

In the case of `Cc1noc([C@@H]2C[C@H]3OCC[C@H]3N(S(C)(=O)=O)C2)n1`, the Percent Effect was -22.1%.

On to `CC(C)n1cnc(-c2nc(C(=O)NC3CC3)c3ccccn23)c1`, for which the Percent Effect was 22.1%.

As to `CC(NC(=O)N1CCC(CO)CC1)c1csc2ccccc12` (centres undefined), the Percent Effect is 53%.

Regarding `Cc1n[nH]c(C)c1CNc1ccc(-c2nc(C3CC3)no2)cn1`, the Percent Effect is 3.88%.

For the molecule `CC(C)c1n[nH]c(C(=O)Nc2cc[nH]n2)c1Br`, the Percent Effect is -20%.

Consider `Cc1cc(CN2C[C@H]3CCC[C@@]3(COCC3CCOCC3)C2)no1`, for which the Percent Effect was determined as -40.7%.

On to `CCOC1CCN(CCc2nc(-c3cccc(Cl)c3)no2)CC1`, for which the Percent Effect is 8.68%.

For `CCC1(CC)Cc2ccccc2-c2nc(NCCCO)[nH]c(=O)c21`, the Percent Effect was determined as 88.8%.

With `CCNC(=O)NCCCn1nc2ccccn2c1=O`, the Percent Effect was found to be 0.265%.

For `Cc1noc([C@H]2COC[C@H]3CN(C(=O)Cc4ccsc4)C[C@H]32)n1`, the Percent Effect is -1.57%.

For `CC(C)N1CCO[C@H]2CN(Cc3cc[nH]n3)C[C@H]21`, the Percent Effect is -16.1%.

`CCn1c(SCC(=O)N2CCCC2)nc2cc(C)[nH]c2c1=O`: the Percent Effect was found to be 54.6%.

As for `CCOC(=O)[C@@H]1[C@@H](c2ccccc2)CN2CCN(C(=O)N(C)C)C[C@H]12`, the Percent Effect was -2.04%.

With `O=C(NCc1ccco1)[C@H]1C[C@H]2OCC[C@H]2N(S(=O)(=O)C2CC2)C1`, the Percent Effect turned out to be -7.99%.

As to `Cc1ccc(N2CC[C@H]3OCC[C@@]3(C(=O)N3CCCO3)C2)nn1`, the Percent Effect was -34%.

`O=C1CC(c2cccc(Cl)c2)c2snc(C(=O)O)c2N1` (centres undefined): the Percent Effect is -0.952%.

For `Cc1ccc2nc(C(=O)N(C)[C@@H]3CC[C@@H](N4CCCC4)[C@@H]3O)cn2c1`, the Percent Effect came out at 61.6%.

With `Cc1cc(C)n(-c2cncc(NCCNC(=O)C(C)(C)C)n2)n1`, the Percent Effect was 27%.

Turning to `CC(C)c1nnc(CN2CCCC3(CC2)CN(C)C(=O)O3)o1` (centres undefined), the Percent Effect is -10.9%.

On to `Cn1cncc1-c1nnc([C@H]2CCN(CC(C)(C)C)C2)o1`, for which the Percent Effect is 25.7%.

With `CCOC(=O)N1CCc2ccccc2C12CCNCC2`, the Percent Effect is 5.43%.

With `CNC(=O)c1cc2c(nc1NCC(C)C)CCN(C)CC2`, the Percent Effect is 49.9%.

With `CN(C)C(=O)COCC1C[C@@H]2OCCN(Cc3ccco3)[C@H]2C1` (some centres undefined), the Percent Effect was found to be -27.3%.

Regarding `CCOCCOCc1cccc(CNc2cncc(-n3cccn3)n2)c1`, the Percent Effect amounted to 53.8%.

Turning to `CN1C[C@@H](C(=O)NC(C)(C)C)[C@@]2(CCc3ccccc3C(=O)N2)C1`, the Percent Effect is 1.71%.

For `Cc1cnc2c(C(=O)N3CCCC(OCc4ccccn4)C3)cnn2c1` (centres undefined), the Percent Effect is 81.5%.

`Cc1csc([C@H]2C[C@@H]3CCN(C(=O)c4cnccn4)C[C@H]3O2)n1`: the Percent Effect amounted to -30.8%.

For `COCc1nc(C(=O)N2CCCC2c2cccc(C)c2)cs1` (centres undefined), the Percent Effect is -1.31%.

For `CC(C)=CCN1C[C@H]2CC[C@@H]1CN(S(=O)(=O)c1cccnc1)C2`, the Percent Effect stood at 7.63%.

On to `O=C(c1ccc(COc2ccc(Cl)cc2)o1)N1N=CCC1(O)C(F)(F)F` (centres undefined), for which the Percent Effect was 73.2%.

Consider `O=C1CO[C@H]2CN(Cc3cccnc3)C[C@H]2N1`, for which the Percent Effect is 0.623%.

The values above are taken from ChEMBL document CHEMBL3988442, “University of Dundee, Small-Polar-MMV Screening Library” (2021).
